This note sets out measurements from PubChem BioAssay.

Each structure is given as a SMILES string. Results filed as inconclusive are left out. The source made the active and inactive calls.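 The calls were made as follows, unless noted: active = viability at or below 27.92% in each of two runs, the all-compound median minus 4 SD; inconclusive = no clear call, values can overlap the other calls; inactive = the rest.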

The nature of test [1]: reducers of endogenous Her2 protein level, primary screen, SKBR3 breast tumor cells, AlphaScreen, ATP viability (AID 461;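 active = Her2 level under about 52% in both replicate screens, with viability over 70% of control, limit read from the data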;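 as to Her2 level: lower value means less Her2 protein in the cells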;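 as to viability: percent of carrier control wells set as 100% viability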). The conditions noted are these: 18-24 h, measured here: SKBR3 viability, ATP luminescence, at 10 µM. For orientation: Alpha assays give light when donor and acceptor beads are brought close together.
In test [2] the target is Receptor tyrosine-protein kinase erbB-2 (Homo sapiens) (UniProt P04626). The test is described as above. The conditions noted are these: 18-24 h, at 10 µM, stronger effect = lower value.
Sequence of Receptor tyrosine-protein kinase erbB-2 (Homo sapiens) (P04626 whole entry, looked up): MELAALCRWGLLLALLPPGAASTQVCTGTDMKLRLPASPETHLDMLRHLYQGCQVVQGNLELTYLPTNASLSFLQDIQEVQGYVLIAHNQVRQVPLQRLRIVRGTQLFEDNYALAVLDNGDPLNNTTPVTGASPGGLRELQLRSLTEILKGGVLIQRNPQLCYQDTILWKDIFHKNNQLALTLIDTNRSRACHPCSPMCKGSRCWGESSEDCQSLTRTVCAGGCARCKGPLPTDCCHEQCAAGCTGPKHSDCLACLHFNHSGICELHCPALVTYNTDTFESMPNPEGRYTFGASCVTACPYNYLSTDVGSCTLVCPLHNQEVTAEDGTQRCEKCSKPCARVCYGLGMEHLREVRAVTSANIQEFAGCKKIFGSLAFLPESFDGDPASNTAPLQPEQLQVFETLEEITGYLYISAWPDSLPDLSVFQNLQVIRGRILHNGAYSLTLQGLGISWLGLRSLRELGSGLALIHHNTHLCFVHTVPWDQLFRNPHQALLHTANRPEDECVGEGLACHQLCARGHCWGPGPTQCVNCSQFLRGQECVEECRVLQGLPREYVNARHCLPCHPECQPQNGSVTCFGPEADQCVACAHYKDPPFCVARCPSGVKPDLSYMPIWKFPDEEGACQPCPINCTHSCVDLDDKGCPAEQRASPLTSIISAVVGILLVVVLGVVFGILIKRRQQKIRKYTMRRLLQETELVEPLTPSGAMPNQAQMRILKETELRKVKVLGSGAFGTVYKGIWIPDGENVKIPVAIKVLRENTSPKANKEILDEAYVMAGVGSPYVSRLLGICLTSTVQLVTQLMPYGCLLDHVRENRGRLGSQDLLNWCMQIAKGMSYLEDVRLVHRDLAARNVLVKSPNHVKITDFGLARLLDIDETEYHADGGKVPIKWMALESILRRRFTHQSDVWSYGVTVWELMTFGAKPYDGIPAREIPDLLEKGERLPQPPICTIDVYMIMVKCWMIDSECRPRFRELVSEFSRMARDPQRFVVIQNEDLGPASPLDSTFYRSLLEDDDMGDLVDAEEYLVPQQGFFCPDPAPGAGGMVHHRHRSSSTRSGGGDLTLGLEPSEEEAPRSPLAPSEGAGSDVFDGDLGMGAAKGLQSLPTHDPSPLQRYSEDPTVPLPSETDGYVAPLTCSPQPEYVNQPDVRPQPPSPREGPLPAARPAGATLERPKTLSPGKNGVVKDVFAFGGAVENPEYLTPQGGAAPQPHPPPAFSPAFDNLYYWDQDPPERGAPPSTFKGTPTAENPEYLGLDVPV
A short description of test [3]: SK-BR-3 cell growth inhibitors, pilot screen, 24 h, human (AID 572;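 active = viability at or below 10% of carrier control in both of two separate runs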;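 also: compound exposure lasted between 18 and 24 h rather than exactly 24 h; 100% = carrier-treated control wells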). The conditions noted are these: SK-BR-3 viability, CellTiter-Glo luminescence, at 10 µM, stronger effect = lower value. In general terms: Cellular ATP, detected with luciferase, serves as a proxy for viable cell number.
Test [4] is described as follows: HUVEC growth inhibition – cell-based, human, primary screen (AID 575;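 active = viability at or below 30% in both replicate assays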;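 also: 100% = median of untreated cell wells with 0.1% DMSO on each plate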). The conditions noted are these: HUVEC proliferation, CellTiter-Glo luminescence, 72 h; at 10 µM; stronger effect = lower value.
Test [5] in a line: growth inhibitors of H69AR lung tumor, primary screen, human, duplicate replicates (AID 580;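 active = viability at or under a set limit in both replicates, limit being median viability minus 3 SD, cut at about 48% in these data, passing the limit was not always enough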;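 also: 100% = mean luminescence of untreated wells and 0% = no signal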). To be noted: H69AR lung tumor cells viability, ATP luminescence, 72 h; at 10 µM; stronger effect = lower value.
A short description of test [6]: reversal of MRP1-mediated doxorubicin resistance, pilot screen, H69AR cells, doxorubicin co-treatment (AID 601;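 active = viability loss from added drug above about 55%, and viability with drug at most 40%, in both replicates, limit read from the data, passing the limit was not always enough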). To be noted: CellTiter-Glo, 72 h, at 10 µM; for differential viability (reversal): stronger effect = higher value.
A short description of test [7]: 384-well plate pilot, post-Golgi transport modulator project, inhibition of yeast transport mutant growth (AID 636; in the data active = inhibition above about 31%). To be noted: absorbance 615 nm, about 18 h, stronger effect = higher value.
Test [8] can be described thus: growth suppression of yeast trafficking mutant, preliminary HTS, modulators of trafficking downstream of Golgi apparatus project, 1536-format plate, OD 615 nm (AID 637; in the data active = inhibition above about 30%). To be noted: yeast transport mutant growth, absorbance 615 nm, 18 h; stronger effect = higher value.
Test [9] can be described thus: OD615 S. cerevisiae growth inhibition, permissive medium, pilot counter-assay, permissive growth control for S. cerevisiae lifespan shortening project (AID 705;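 active = growth inhibition above 25% in both replicates, a cutoff set 3 SD above the mean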). The conditions noted are these: OD615, 24 h, at 10 µM, stronger effect = higher value.
Test [10] in a line: Restrictive medium S. cerevisiae growth inhibition, OD615, pilot screen of yeast lifespan reduction project, restrictive growth control (AID 706;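 active = growth inhibition above a set limit, 3 SD over mean compound inhibition, in both replicates, cut at about 43% in these data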;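 also: modified DeaD lifespan yeast strain shifted to restrictive glucose medium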). The conditions noted are these: OD615, 48 h, at 10 µM, stronger effect = higher value.
Test [11] in a line: viability gain of MRP-1-high H69AR cells under doxorubicin, pilot screen, MRP-1 activator project, CellTiter-Glo, duplicate (AID 807;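 active = viability increase at or above a cutoff of the median across tested compounds plus 3 SD, cut at about 8.5% in these data, passing the limit was not always enough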;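 also: compound pretreatment 18-22 h then 72 h combined with doxorubicin; 0% = doxorubicin alone and 100% = vehicle without doxorubicin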). The conditions noted are these: H69AR viability with doxorubicin, CellTiter-Glo luminescence; at 10 µM; stronger effect = higher value.
Test [12] in a line: growth suppression of beta-catenin knockout HCT116, pilot screen, human colon tumor cells (AID 823;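 active = cell viability at or below a set limit in both duplicate runs, the limit being the all-compound median minus 4 SD, cut at about 23% in these data, passing the limit was not always enough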;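 also: 0% = wells killed by 20 µM Hyamine and 100% = untreated DMSO cell wells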). To be noted: CellTiter-Glo, 60 h, at 10 µM, stronger effect = lower value.
A short description of test [13]: growth suppression of PTEN-deleted HCT116, pilot screen, cell-based, HCT116 clonal line, CellTiter-Glo (AID 824).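 Also: 0% = 20 µM Hyamine control and 100% = vehicle cell control.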 The conditions noted are these: 60 h, at 10 µM, stronger effect = lower value.
Test [14] in a line: inhibitors of the yeast RAM network, pilot screen, dse1pr::URA3 reporter, 5-FOA selection (AID 869;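 active = inhibition over a set limit, the all-compound mean plus 3 SD, in both replicate runs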;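 also: 0% = DMSO wells with no growth and 100% = 10 µM 1-NA-PP1 with full growth; RAM network block rescues cells from 5-FOA so hits raise OD615 growth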). The conditions noted are these: S. cerevisiae dse1pr::URA3 5-FOA growth, OD615, 2 d; at 10 µM; stronger effect = higher value; strain carries analog-sensitive mutant Cbk1 kinase.
Test [15] in a line: RAM signaling pathway blockade in yeast – S. cerevisiae, Pdr1DBD-CYC8 efflux-inhibited sensitized strain, primary screen (AID 1298;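 active = RAM network inhibition above 8.4% in each of two replicates, 3 SD over the compound average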;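 also: 0% = DMSO untreated cells without growth and 100% = 10 µM 1-NA-PP1 full growth; higher means more yeast growth rescued from 5-FOA killing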). To be noted: S. cerevisiae cbk1-as DSE1-URA3 strain, 5-FOA growth OD615, 2 d; at 50 µM; stronger effect = higher value.
The mark [16] stands for this setting: H69AR cells + 2 uM doxorubicin, measured here: viability with 2 uM doxorubicin, stronger effect = lower value.
Where [17] appears, read: H69AR cells, compound alone cytotoxicity.

As to `CCCCCOc1ccc(C2NC(=O)NC2=O)cc1` (stereo not given), the viability in test [1] was 97%; in [3], 97% (inactive); in test [4], 102% (inactive); in [5] it was 106% (inactive); in [6] (setting [16]), 88.1%; in [6] (setting [17]), 106%. The viability in test [12] was 101% (inactive); in test [13], 94.5% (inactive). Further, in test [2], the Her2 level was 109% (inactive). The differential viability (reversal) in [6] (H69AR cells + 2 uM doxorubicin) is 18.2% (inactive). Besides, the inhibition in [7] was -4.93% (inactive); in test [8], -3.5% (inactive); in test [14], 0.245% (inactive). In addition, the growth inhibition is -7.17% (inactive) in test [9] and -19.9% (inactive) in test [10]. In addition, in test [11], the viability increase was -1.63% (inactive). The RAM network inhibition in test [15] was 1.57% (inactive).

`O=C1c2ccccc2C(Nc2ccc(F)cc2F)N1CCN1CCOCC1` (stereo not given): the viability in test [1] was 83%; in test [3], 83% (inactive); in test [4], 87.8% (inactive); in [5] it was 78.2% (inactive); in [6] (setting [16]), 81.9%; in [6] (setting [17]) it was 78.2%. The viability in test [12] is 98.8% (inactive); in [13], 104% (inactive). The Her2 level in test [2] was 83% (inactive). For the same compound, in [6] (H69AR cells + 2 uM doxorubicin), the differential viability (reversal) is -3.69% (inactive). The inhibition in test [7] was -5.73% (inactive); in test [8], 3.17% (inactive); in test [14] it was 1.3% (inactive). In addition, the growth inhibition in [9] is 0.235% (inactive); in test [10] it was -1.68% (inactive). Further, in test [11], the viability increase was -1.58% (inactive). In addition, the RAM network inhibition in [15] is 0.93% (inactive).

With `Cc1c(C(=O)OC2CCC(C)CC2)[nH]c2c1C(=O)CCC2` (stereo not given), the viability is 69.5% in test [1]; 69.5% (inactive) in test [3]; 87.6% (inactive) in test [4]; 86.8% (inactive) in test [5]; 91.2% in [6] (setting [16]); 86.8% in [6] (setting [17]). The results for the viability in test [12] and in test [13] were 97.7% (inactive) and 92.9% (inactive), respectively. The Her2 level in [2] is 78% (inactive). Further, in test [6] (H69AR cells + 2 uM doxorubicin), the differential viability (reversal) is -4.38% (inactive). Also, the inhibition was 5.07% (inactive) in [7], 1.97% (inactive) in [8] and 1.67% (inactive) in test [14]. The growth inhibition in test [9] was -11.8% (inactive); in test [10], -6.09% (inactive). Also, in [11], the viability increase was 2.52% (inactive). In addition, the RAM network inhibition in test [15] was 3.39% (inactive).

As to `O=C(c1ccc2nc(N3CCCCC3)sc2c1)N1CCN(c2ccccn2)CC1`, the viability in [1] is 87%; in [3], 87% (inactive); in test [4], 68.1% (inactive); in [5], 102% (inactive); in test [6] (setting [16]), 100%; in [6] (setting [17]) it was 102%. The viability in test [12] is 106% (inactive); in [13] it was 98.6% (inactive). Besides, the Her2 level in [2] is 102% (inactive). The differential viability (reversal) in [6] (H69AR cells + 2 uM doxorubicin) was 2.3% (inactive). The inhibition in test [7] was -1.54% (inactive); in test [8], 1% (inactive); in test [14] it was 2.38% (inactive). In addition, the growth inhibition is 2.65% (inactive) in [9] and -0.825% (inactive) in test [10]. Further, in test [11], the viability increase was 0.27% (inactive). In addition, in [15], the RAM network inhibition was -1.58% (inactive).

With `c1ccc(C2(Cn3ccc4ccccc43)OCCO2)cc1`, the viability was 89% in [1]; 89% (inactive) in test [3]; 93.7% (inactive) in test [4]; 94.9% (inactive) in test [5]; 87.1% in [6] (setting [16]); 94.9% in test [6] (setting [17]). Moreover, the viability is 81.6% (inactive) in test [12] and 81.8% (inactive) in [13]. Moreover, in test [2], the Her2 level was 104% (inactive). The differential viability (reversal) in [6] (H69AR cells + 2 uM doxorubicin) is 7.87% (inactive). The results for the inhibition in test [7], in test [8] and in test [14] were -0.78% (inactive), 3.44% (inactive) and 1.63% (inactive), respectively. Besides, the growth inhibition is -4.05% (inactive) in test [9] and -10.5% (inactive) in [10]. The viability increase in test [11] was -3.2% (inactive). Moreover, the RAM network inhibition in [15] was 6.65% (inactive).

As usually defined, the viability is a read-out of living cells in per cent, often relative to untreated cells. A word on the inhibition: it is the change of the read-out against control, counted positive when it falls.
